Rows were chosen to be rich in hits. Some 2% of all compounds tested hit in one or more screens of this group.
LEDGF integ inh: blocks HIV-1 LEDGF/p75-dependent DNA integration; TR-FRET IN-LEDGF/p75 DNA integration, Eu/Cy5; inhibition, % at 3.7 µM; hit rate 0.64% among 370,000; AID 743269;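 active = inhibition above the screen-wide mean plus 3 SD, cut at about 13% in these data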;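 also: signal is the Cy5 over europium emission ratio at 671 and 618 nm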
MBD2 DNA inh: MBD2-methylated oligo binding inhibition | inhibition, % at 4.4 µM | AID 686964 | TR-FRET, MBD2 binding to methylated oligonucleotide | hit rate 0.31% among 370,000 | Q9UBB5; in the data active = inhibition above about 13%
Target sequence (Q9UBB5 whole entry, looked up): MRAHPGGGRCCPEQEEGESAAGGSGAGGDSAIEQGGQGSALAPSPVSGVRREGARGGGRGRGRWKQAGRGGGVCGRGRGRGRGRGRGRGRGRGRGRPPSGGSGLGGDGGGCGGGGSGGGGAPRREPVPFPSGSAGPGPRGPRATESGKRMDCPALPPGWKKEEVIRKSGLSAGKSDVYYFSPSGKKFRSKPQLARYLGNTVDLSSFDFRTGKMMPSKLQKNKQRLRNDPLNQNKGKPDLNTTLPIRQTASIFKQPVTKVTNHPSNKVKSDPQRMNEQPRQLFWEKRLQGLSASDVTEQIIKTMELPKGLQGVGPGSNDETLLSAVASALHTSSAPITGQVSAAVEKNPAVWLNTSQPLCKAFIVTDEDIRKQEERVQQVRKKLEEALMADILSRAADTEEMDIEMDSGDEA
Rin1 Abl inh: blocks binding of human Rin1 to Abl; TR-FRET Rin1/Abl binding, biochemical; inhibition, % at 7.35 µM; AID 588664; P00519+Q13671; hit rate 0.4% among 360,000; in the data active = inhibition above about 5%, passing the limit was not always enough
TCR-CD3 inh: inhibitors of human TCR-CD3 interaction. hit rate 0.37% among 360,000. AID 651800. TAMRA-labeled TCR probe fluorescence, biochemical. inhibition, % at 9.4 µM; in the data active = inhibition above about 19%;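 also: recombinant mutant TCR 2C K166C tagged with TAMRA read by polarization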
UHRF1 binding: UHRF1 methyl-DNA binding inhibition. Q96T88. UHRF1 binding to methylated oligo, TR-FRET. inhibition, % at 4.4 µM. hit rate 0.75% among 370,000. AID 687016; in the data active = inhibition above about 21%;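 also: UHRF1 SRA domain binding a hemimethylated CpG hairpin DNA probe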
Rin1 Abl conf: confirmation of inhibitors of human Rin1-Abl interaction | inhibition, % at 7.35 µM | TR-FRET Rin1-Abl binding, purified proteins | hit rate 49% among 1,300 | shares compounds with Rin1 Abl inh
GFP quench-1: counter-screen for Rin1-Abl inhibitors: GFP fluorescence quenchers; shares compounds with Rin1 Abl inh; inhibitors/quenchers counterscreen; inhibition, % at 6.75 µM; hit rate 8.5% among 1,300; AID 602125;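 also: ABL1-eGFP fusion protein alone without its partner RIN1-SBP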
GFP quench DR: counter-screen for Rin1-Abl inhibitors: GFP quenchers, dose response; IC50, µM; GFP fluorescence interference/quenching counterscreen; 230 tested, under 10 active; shares compounds with Rin1 Abl inh; call rule not given here;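 also: ABL1-eGFP fusion protein alone without its RIN1 binding partner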
GFP quench-2: GFP quenching artifact for Rin1-Abl inhibitor hits; 25 tested, under 10 active; GFP fluorescence quenching counterscreen, biochemical; IC50, µM; shares compounds with Rin1 Abl inh; call rule not given here
A number is an active result; . = inactive; / = no result given. Rule as the data show it, unless noted: active = inhibition above about 6.5%; inactive = the rest.

SMILES	LEDGF integ inh	MBD2 DNA inh	Rin1 Abl inh	TCR-CD3 inh	UHRF1 binding	Rin1 Abl conf	GFP quench-1	others
COc1ccccc1N(C(=O)c1snc(C(N)=O)c1N)C(C(=O)NCc1ccccc1)c1ccc(O)cc1 (stereo not drawn)	.	.	22	.	.	23	.	GFP quench DR=.
Cc1ccc(N=C2NC(=O)C(CC(=O)NCc3ccccc3)S2)cc1C (stereo not drawn)	.	.	8.9	.	.	.	.
CN(CCc1ccccc1)C(=O)c1ccc(NC(=O)Cc2ccc(NC(=O)C3CCN(C(=O)C4CC4)CC3)cc2)cc1	.	.	13	.	.	15	.
O=c1[nH]cnc2c1C(c1ccccc1)c1c(nc[nH]c1=O)O2	.	.	23	.	.	44	.	GFP quench DR=.
O=C(COC(=O)c1ccc([N+](=O)[O-])cc1Cl)Nc1cccnc1Cl	.	.	8.7	.	.	.	.
O=C(C1CCC(C(=O)N2CCCCC2)CC1)N1CCCCC1 (stereo not drawn)	.	.	6.2	.	.	.	.
COCCN=c1scc(-c2cccs2)n1/N=C/c1ccc(O)c(O)c1O	.	.	13	.	.	11	10
CCOC(=O)CCCCC(=O)c1[nH]c(=O)[nH]c1Cn1cnc2ccccc21	.	.	71	.	.	79	.	GFP quench DR=.
O=C(NC(c1ccc(Cl)cc1)c1ccsc1)C1CCN(Cc2ccc(Oc3ccccc3)cc2)CC1 (stereo not drawn)	.	.	.	.	.	/	/
COc1ccc(C2c3c4c(n(C)c3CCN2C)CCN(C)C4c2ccc(OC)cc2)cc1 (stereo not drawn)	.	.	6.5	.	.	.	.
Cc1ccc2c(c1)CCCN2S(=O)(=O)c1cccc(C(=O)Nc2ccccc2C(=O)O)c1	.	.	.	.	.	/	/
Cc1nc(Nc2cccc(C(F)(F)F)c2)nc2c1C(=O)CC(C)C2 (stereo not drawn)	.	.	.	.	.	/	/
CC1NC(=O)NC1CCCCC(=O)O (stereo not drawn)	.	.	8.1	.	.	9.0	.
O=C(NCc1ccc(F)cc1)C1CCN(S(=O)(=O)N2CCOCC2)CC1	.	.	8.4	.	.	.	.
COC(=O)c1cc(S(=O)(=O)N(C)C2CCCCC2)c[nH]1	.	.	.	.	.	/	/
CCC(C)NS(=O)(=O)c1ccc(S(=O)(=O)N(CC(=O)Nc2ccccc2)Cc2ccco2)cc1 (stereo not drawn)	.	.	4.8	.	.	.	.
COc1ccc(/C=N/N2C(=O)c3ccccc3C2=O)cc1	.	.	.	.	.	/	/
CN(CCc1ccccc1)C(=O)c1ccc(NC(=O)Cc2ccc(NC(=O)C3CCN(C(=O)C4CCCC4)CC3)cc2)cc1	.	.	60	.	.	68	.	GFP quench DR=.;GFP quench-2=.
CN(CCc1ccccc1)C(=O)c1ccc(NC(=O)Cc2ccc(NC(=O)C3CCN(C(=O)c4ccccc4)CC3)cc2)cc1	.	.	41	.	.	42	.	GFP quench DR=.;GFP quench-2=.
O=C(COC(=O)c1cc([N+](=O)[O-])ccc1NCCO)Nc1cccnc1Cl	.	.	.	.	.	/	/
COc1ccc(N(C(=O)c2snc(C(N)=O)c2N)C(C(=O)NCc2ccccc2)c2ccc(F)cc2)c(OC)c1 (stereo not drawn)	.	.	9.9	.	.	11	.
COCCNC(=O)CS(=O)Cc1nc(-c2ccccc2C)oc1C (stereo not drawn)	.	.	12	.	.	.	.
CCCCc1c(-c2ccccc2OC)ncn1C1CCCC1	.	.	/	.	.	/	/
Cc1ccc(-c2csc(NCCn3c(-c4ccncc4)nc4cc(C(F)(F)F)ccc43)n2)cc1	.	.	.	.	.	/	/
Cc1cccc(OCC(=O)NCc2ccccc2)c1	.	.	.	.	.	/	/
SMILES	LEDGF integ inh	MBD2 DNA inh	Rin1 Abl inh	TCR-CD3 inh	UHRF1 binding	Rin1 Abl conf	GFP quench-1	others
CCn1c2ccccc2c2cc(CN3CCN(S(C)(=O)=O)CC3)ccc21	.	.	6.1	.	.	.	.
CCC(C)n1c(NC(=O)c2ccccc2)c(C#N)c2nc3ccccc3nc21 (stereo not drawn)	28	.	14	.	.	.	.
Nc1nnc(CCCCc2cccs2)o1	.	.	7.6	.	.	.	.
COC(=O)c1cc2c(c3c4cc(OC)ccc4n(S(=O)(=O)c4ccc(F)cc4)c13)C(=O)N(C)C2	.	.	/	.	.	/	/
Cc1nnc(C)n1N=Cc1ccc(Cl)c([N+](=O)[O-])c1	.	.	/	/	.	/	/
CCc1nc2ccc(C(=O)NCc3ccc(OC)cc3)cn2c1N(C)CCC(C)C	.	.	.	.	.	/	/
Cc1cccc(OCCCC(=O)NNC(=O)CCN2CCN(c3ccccc3)CC2)c1	.	.	.	.	.	/	/
O=C(C[C@@H]1C[C@H]2c3cc(NC(=O)Nc4ccccc4F)ccc3O[C@H]2[C@H](CO)O1)NCC(F)(F)F	.	.	.	.	.	/	/
CCOC(=O)CCCCC(=O)c1[nH]c(=O)[nH]c1CSc1nc(-c2ccccc2)c(C#N)c(=O)[nH]1	15	.	61	.	.	75	.	GFP quench DR=.
Cc1ccc(NC(=O)[C@@H]2O[C@H](CO)[C@H](O)[C@H](O)[C@H]2O)cc1C(F)(F)F	.	.	.	.	.	/	/
Cn1c(SCC(=O)N/N=C/c2ccc([N+](=O)[O-])s2)nnc1-c1ccccc1	.	.	.	.	.	/	/
CC(C)C[C@H]1COc2cc(NCCO)ccc2S(=O)(=O)N1	.	.	/	.	.	/	/
CC(=O)N1CCN(C(=O)c2cc(C)oc2C)CC1	.	.	.	.	.	/	/
COc1ccc(OC)c(C2Nc3c(Cl)ccc(C(=O)O)c3C3C=CCC32)c1 (stereo not drawn)	.	.	.	.	.	/	/
Cc1oc(-c2ccc(Cl)cc2)nc1CS(=O)CC(=O)NCCN1CCCC1 (stereo not drawn)	.	.	.	.	.	/	/
COc1ccc(S(=O)(=O)N2CCN(C(=O)CC3CC4CCC3C4)CC2)cc1 (stereo not drawn)	.	.	.	.	.	/	/
COC(=O)c1ccc2nc(-c3cccc(Cl)c3)c(Cc3cccc(F)c3)n2c1	.	.	/	.	.	/	/
C[C@@H]1CCCCO[C@@H](CN(C)S(=O)(=O)c2ccccc2)[C@@H](C)CN([C@H](C)CO)C(=O)c2cc(NS(=O)(=O)c3ccc(F)cc3)ccc2O1	.	.	51	.	.	60	.	GFP quench DR=.
